Data taken from PubChem BioAssay.
The source made the active and inactive calls. Unless noted, no rule for the calls is given here.

Tests used:
[1] = compound effects on lung adenocarcinoma cell viability – A549, calcein-AM fluorescence, 48 h, basal, profiling panel (AID 1162); conditions: higher = more signal; also: test concentration not given here
[2] = compound effects on differentiated 3T3-L1 adipocyte viability – cell-based, 3T3-L1 adipocytes, calcein-AM fluorescence, 48 h, basal, profiling panel (AID 1163); conditions: 3T3-L1 adipocytes viability, higher = more signal; also: test concentration not given here
[3] = compound effects on hepatocellular carcinoma cell viability – HepG2, calcein-AM fluorescence, 48 h, basal, profiling panel (AID 1164); conditions: higher = more signal; also: test concentration not given here
[4] = compound effects on multiple myeloma cell viability – MM1S, calcein-AM fluorescence, 48 h, basal, profiling panel (AID 1165); conditions: higher = more signal; also: test concentration not given here
[5] = calcein-AM signal in unstimulated myeloma cells – cell-based, calcein-AM fluorescence, 48 h, PK04 Diversity Set, profiling panel (AID 1166); conditions: RPMI8226 myeloma viability, higher = more signal;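 also: cells grown under basal conditions without added stimulus; test concentration not given here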
[6] = JC-1 mitochondrial signal, unstimulated HepG2 cells – cell-based, JC-1 fluorescence, 24 h, 100 nL compound, profiling panel (AID 1167); conditions: HepG2 mitochondrial potential, higher = more signal; also: test concentration not given here
[7] = JC-1 mitochondrial signal, unstimulated adipocytes – cell-based, JC-1 fluorescence, 3T3-L1 adipocytes, 24 h, 100 nL compound, profiling panel (AID 1168); conditions: JC-1 mitochondrial fluorescence, higher = more signal, called active from +8 up or from −8 down; also: test concentration not given here
[8] = JC-1 mitochondrial signal, unstimulated myeloma cells – cell-based, JC-1 fluorescence, RPMI8226, 24 h, 100 nL compound, profiling panel (AID 1169); conditions: JC-1 mitochondrial potential fluorescence, higher = more signal; also: test concentration not given here
[9] = JC-1 mitochondrial signal, unstimulated MM1S myeloma – cell-based, JC-1 fluorescence, 24 h, 100 nL compound, profiling panel (AID 1170); conditions: MM1S mitochondrial potential, higher = more signal; also: test concentration not given here
[10] = resazurin metabolic signal in A549 cells – cell-based, resazurin fluorescence, 24 h, PK04 Diversity Set, profiling panel (AID 1171); conditions: A549 viability, higher = more signal, called active from +8 up or from −8 down; also: test concentration not given here
[11] = resazurin metabolic signal in HepG2 cells – cell-based, resazurin fluorescence, 24 h, PK04 Diversity Set, profiling panel (AID 1172); conditions: HepG2 viability, higher = more signal; also: test concentration not given here
[12] = budding yeast growth changes without added modifier – OD600, strain BY4716, 24 h, basal condition, primary screen (AID 1173); conditions: S. cerevisiae BY4716 growth, OD600, 24 h; higher = more signal, called active from +8 up or from −8 down
[13] = viability profiling in MM1S myeloma cells – cell-based, resazurin fluorescence, basal, 24 h, PK04 Diversity Set, profiling panel (AID 1174); conditions: higher = more signal, called active from +8 up or from −8 down; also: test concentration not given here
[14] = molecular target: Dihydroorotate dehydrogenase (quinone), mitochondrial (Plasmodium falciparum (isolate 3D7)) (UniProt Q08210); assay: inhibition of P. falciparum DHODH – biochemical, C-terminal His tag, absorbance 600 nm, primary screen (AID 1175); conditions: PfDHODH enzyme, DCIP absorbance 600 nm; higher = more signal, called active from +8 up or from −8 down;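 also: recombinant parasite enzyme with a five histidine tag at its C terminus; test concentration not given here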
Sequence of Dihydroorotate dehydrogenase (quinone), mitochondrial (Plasmodium falciparum (isolate 3D7)) (Q08210 whole entry, looked up): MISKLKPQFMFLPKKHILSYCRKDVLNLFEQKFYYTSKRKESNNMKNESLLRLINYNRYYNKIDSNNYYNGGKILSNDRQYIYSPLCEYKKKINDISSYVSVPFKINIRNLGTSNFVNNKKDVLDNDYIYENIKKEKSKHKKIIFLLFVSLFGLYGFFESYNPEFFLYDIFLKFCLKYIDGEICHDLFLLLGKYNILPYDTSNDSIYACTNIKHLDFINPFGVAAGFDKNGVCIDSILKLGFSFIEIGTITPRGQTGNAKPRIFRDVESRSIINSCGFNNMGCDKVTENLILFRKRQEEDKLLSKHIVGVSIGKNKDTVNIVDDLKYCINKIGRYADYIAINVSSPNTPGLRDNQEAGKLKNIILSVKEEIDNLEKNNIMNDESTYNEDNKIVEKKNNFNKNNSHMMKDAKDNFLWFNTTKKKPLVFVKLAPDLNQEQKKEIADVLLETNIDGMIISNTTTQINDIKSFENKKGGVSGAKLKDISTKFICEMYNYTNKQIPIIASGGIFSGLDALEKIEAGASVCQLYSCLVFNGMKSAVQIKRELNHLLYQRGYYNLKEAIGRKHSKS

[15] = inhibition of PAO1 biofilm formation – strain PAO1, LB-PBS medium, absorbance 600 nm, primary screen (AID 1176); also: test concentration not given here; conditions: P. aeruginosa PAO1 growth/biofilm, A600, 12 h; higher = more signal
[16] = growth modulation of vineyard yeast isolate – strain RM11-1a, OD600, basal, 24 h, primary screen (AID 1177);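 also: cultures grown under basal conditions with no added stressor; test concentration not given here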; conditions: S. cerevisiae RM11-1a growth, OD600, 24 h; higher = more signal, called active from +8 up or from −8 down
[17] = growth of efflux-deficient E. coli DRC39 – strain DRC39, OD650, 24 h, E. coli filamentation inducers, primary screen (AID 1178);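 also: growth measured as culture turbidity by optical density at 650 nm; test concentration not given here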; conditions: E. coli DRC39 acrAB, higher = more signal, called active from +8 up or from −8 down
[18] = growth of efflux-deficient E. coli DRC39 – strain DRC39, OD650, 48 h, E. coli filamentation inducers, primary screen (AID 1179);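 also: screen aims at cell division blockers that make cells filament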; conditions: E. coli DRC39 delta-acrAB growth, higher = more signal, called active from +8 up or from −8 down
[19] = viability profiling in RPMI8226 myeloma cells – cell-based, resazurin fluorescence, basal, 24 h, PK04 Diversity Set, profiling panel (AID 1180); conditions: higher = more signal;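 also: RPMI8826 multiple myeloma cell line at 5000 cells per well; test concentration not given here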
[20] = molecular target: E3 ubiquitin-protein ligase XIAP (Homo sapiens) (UniProt P98170); assay: small molecules binding XIAP protein – biophysical, small-molecule microarray, fluorescence 635 nm, primary screen (AID 1181); conditions: higher = more signal;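 also: score merges 667 nm emission and signal to noise over triplicate slides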
Sequence of E3 ubiquitin-protein ligase XIAP (Homo sapiens) (P98170 whole entry, looked up): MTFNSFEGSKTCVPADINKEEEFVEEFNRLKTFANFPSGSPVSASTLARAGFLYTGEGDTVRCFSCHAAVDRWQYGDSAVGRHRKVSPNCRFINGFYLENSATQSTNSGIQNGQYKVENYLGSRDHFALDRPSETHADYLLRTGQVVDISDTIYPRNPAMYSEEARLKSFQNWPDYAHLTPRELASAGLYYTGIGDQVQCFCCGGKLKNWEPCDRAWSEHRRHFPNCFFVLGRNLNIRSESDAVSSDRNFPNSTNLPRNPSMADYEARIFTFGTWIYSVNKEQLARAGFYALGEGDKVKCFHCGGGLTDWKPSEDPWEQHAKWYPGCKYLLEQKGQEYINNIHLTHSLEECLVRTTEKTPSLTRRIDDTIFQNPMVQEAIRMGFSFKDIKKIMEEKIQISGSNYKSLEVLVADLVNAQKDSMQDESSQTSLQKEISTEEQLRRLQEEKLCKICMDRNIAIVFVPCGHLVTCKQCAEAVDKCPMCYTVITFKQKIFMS

Structure (SMILES) | z-score [1] | z-score [2] | z-score [3] | z-score [4] | z-score [5] | z-score [6] | z-score [7] | z-score [8] | z-score [9] | z-score [10] | z-score [11] | z-score [12] | z-score [13] | composite z-score [14] | z-score [15] | z-score [16] | z-score [17] | z-score [18] | z-score [19] | composite z-score [20]
[N-]=[N+]=Nc1ccccc1C[C@]1(C(=O)N2CCCCC2)N=C(c2ccc(OCCCO)cc2)O[C@H]1c1ccccc1 | -0.786 | 0.0946 | 0.014 | -3.29 | -4.3 | 0.839 | 0.231 (inactive) | -1.2 | -2.15 | -0.676 (inactive) | -0.256 | -1.04 (inactive) | -2.4 (inactive) | -0.343 (inactive) | 0.522 (inactive) | 0.864 (inactive) | 0.463 (inactive) | 0.647 (inactive) | -2.06 | -0.102
CN(C)C(=O)[C@]1(CCS(=O)(=O)c2ccccc2)N=C(c2ccc(OCCCO)cc2)O[C@@H]1c1ccccc1CN=[N+]=[N-] | -0.306 | -0.0349 | 0.589 | -1.29 | 0.382 | -0.12 | -0.197 (inactive) | 0.0522 | -0.776 | 1.09 (inactive) | 1.46 | 0.705 (inactive) | 0.273 (inactive) | 0.37 (inactive) | 0.743 (inactive) | 0.3 (inactive) | 0.293 (inactive) | -0.373 (inactive) | -0.0461 | 0.558
CC1(C)OB(/C=C\CC(OC(=O)c2ccncc2)c2ccccc2)OC1(C)C (stereo not given) | -0.0116 | 0.282 | -0.691 | -0.475 | -1.45 | -1.27 | -0.928 (inactive) | -0.194 | 0.343 | 0.0383 (inactive) | -0.159 | -1.17 (inactive) | 0.217 (inactive) | -0.413 (inactive) | -0.159 (inactive) | -0.786 (inactive) | 0.0147 (inactive) | -0.465 (inactive) | 0.143 | 0.0487
CO[C@H]1O[C@H](CO)[C@@H](OC(=O)Nc2ccccc2)[C@@H]2OC(=O)[C@@H](Cc3ccccc3)C/C=C/C[C@H](Cc3ccccc3)C(=O)O[C@@H]12 | -0.255 | -0.0852 | 0.297 | 0.36 | 0.335 | -0.502 | 2.28 (inactive) | -0.532 | -1.65 | -0.869 (inactive) | -0.472 | 0.153 (inactive) | -2.22 (inactive) | -1.38 (inactive) | 0.0126 (inactive) | 1.04 (inactive) | -0.409 (inactive) | 0.582 (inactive) | -0.381 | 0.381
C=CCOC(=O)[C@@H]1[C@H]2C(=O)O[C@H](c3ccccc3)[C@H](c3ccccc3)N2[C@H](c2ccc(OCCOC(=O)[C@@H]3C[C@@H]4C(=O)N[C@@H](CC(C)C)C(=O)N4[C@@H]3c3ccc(O)cc3)cc2)[C@@]12C(=O)Nc1ccc(I)cc12 | -0.226 | 0.175 | -0.0024 | 0.26 | 1.31 | -1.61 | 0.872 (inactive) | -0.575 | -0.925 | 0.595 (inactive) | 0.438 | 0.893 (inactive) | 0.246 (inactive) | -1.42 (inactive) | 0.848 (inactive) | 1.75 (inactive) | 0.703 (inactive) | -0.215 (inactive) | 0.676 | 0.155
C=C(C)C1CN([C@H](CO)c2ccccc2)C(=O)/C1=C\c1ccccc1 (stereo not given in full) | -0.121 | 1.55 | 0.0701 | -0.313 | -1.89 | -1.11 | 0.0548 (inactive) | 0.354 | -1.06 | -0.846 (inactive) | -0.607 | -5.73 (inactive) | 0.44 (inactive) | -2.88 (inactive) | -0.234 (inactive) | 0.119 (inactive) | 0.408 (inactive) | -0.719 (inactive) | 0.064 | 0.126
COCCOC(=O)N1C(=O)[C@@]2(c3cc(C#CCNC(N)=O)ccc31)[C@H](c1ccc(O)cc1)N1[C@H](c3ccccc3)[C@H](c3ccccc3)OC(=O)[C@H]1[C@@H]2C(=O)N1CCc2cc(OC)c(OC)cc2C1 | 0.571 | -0.065 | -0.281 | -0.72 | 0.542 | -1.82 | -0.338 (inactive) | 0.0593 | 0.583 | 0.0875 (inactive) | -0.328 | 1.66 (inactive) | -0.202 (inactive) | 1.38 (inactive) | 0.902 (inactive) | 2.24 (inactive) | -0.0681 (inactive) | -0.119 (inactive) | -0.242 | 0.171
CCOC(=O)C[C@H]1[C@H](OC(=O)c2cc3ccccc3oc2=O)[C@@H](NC(=O)Cc2ccc(OC)cc2)c2cc(OCCCO)ccc2N1C(=O)Cc1ccc(OC)cc1 | 1.16 | 1.68 | 0.37 | 0.789 | 0.148 | 0.164 | -0.3 (inactive) | 0.301 | -0.985 | 0.551 (inactive) | 1.04 | -3.03 (inactive) | 1.26 (inactive) | -0.317 (inactive) | -0.234 (inactive) | -1.01 (inactive) | 1.76 (inactive) | 0.248 (inactive) | 0.918 | 0.177
COc1ccc(C(O)C2C=CC3C(=O)N(c4ccccc4)C(=O)C3N2Nc2ccccc2F)c2ccccc12 (stereo not given) | 0.23 | -0.229 | -0.737 | -1.91 | -1.61 | -1.78 | 0.385 (inactive) | -0.172 | -0.754 | 0.473 (inactive) | -1.83 | -1.71 (inactive) | -0.042 (inactive) | -0.588 (inactive) | 1.15 (inactive) | -0.0824 (inactive) | -0.203 (inactive) | -0.617 (inactive) | 0.0565 | 0.253
